Compounds without any hit were thinned out: in the full panel of roughly 79,000, 15% have a hit. Active and inactive are the calls of the source. Cut-off read from the data, not from the text of the source: active = growth inhibition above about 70%; inactive = the rest.
Legend:
[1] = NCI Yeast Anticancer Drug Screen. Data for the wt2 strain (AID 169);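 note: 0% = growth of vehicle-treated yeast cultures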; details: S. cerevisiae wt2 strain growth inhibition, active compounds read high
Method in brief: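 This strain belongs to a panel of yeast strains with defined genetic alterations in DNA damage repair or cell cycle control. Compounds are applied, and growth inhibition is measured against vehicle-treated cultures.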

[2] = NCI Yeast Anticancer Drug Screen. Data for the mlh1 strain (AID 171);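 note: 0% = growth of vehicle-treated control cultures of the same strain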; details: S. cerevisiae mlh1 strain growth inhibition, active compounds read high
Method in brief: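 Growth of the mutant yeast strain after compound exposure, expressed as inhibition relative to vehicle-only controls.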

[3] = NCI Yeast Anticancer Drug Screen. Data for the sgs1 strain (AID 173);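 note: 0% = growth of vehicle-only control cultures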; details: S. cerevisiae sgs1 mutant, active compounds read high
Method in brief: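 Growth of a yeast strain bearing a defined genetic alteration is measured after compound treatment. Inhibition is expressed relative to vehicle-only controls.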

[4] = NCI Yeast Anticancer Drug Screen. Data for the rad18 strain (AID 177); details: S. cerevisiae rad18 mutant growth inhibition, active compounds read high
Method in brief: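 Growth of the mutant yeast strain after compound exposure, normalised to vehicle-only cultures.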

[5] = NCI Yeast Anticancer Drug Screen. Data for the rad52 strain (AID 147);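 note: 0% = growth of vehicle-treated control cultures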; details: S. cerevisiae rad52 mutant growth inhibition, active compounds read high
Method in brief: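 Compounds are applied to a genetically defined yeast strain lacking normal DNA damage repair, and inhibition of growth is expressed relative to cultures given vehicle only.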

[6] = NCI Yeast Anticancer Drug Screen. Data for the wt1 strain (AID 149);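 note: 0% = growth of vehicle-treated wt1 cultures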; details: S. cerevisiae wt1 strain (SPY 50644) growth inhibition, active compounds read high
Method in brief: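 Compounds are added to wt1 yeast cultures. Growth is then measured. Inhibition is expressed relative to vehicle-treated controls.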

[7] = NCI Yeast Anticancer Drug Screen. Data for the rad50EPP+ strain (AID 151);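 note: 0% = growth of vehicle-treated control cultures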; details: S. cerevisiae rad50 mutant strain, active compounds read high
Method in brief: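 Compounds were applied to the rad50EPP+ yeast strain, which bears a defined DNA repair alteration, and growth inhibition was determined relative to vehicle-treated cultures.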

[8] = NCI Yeast Anticancer Drug Screen. Data for the mgt1 strain (AID 153); details: S. cerevisiae mgt1 mutant growth inhibition, active compounds read high
Method in brief: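 Strain: mgt1 yeast, one of a set carrying defined DNA damage repair or cell cycle control alterations. Compound-treated growth compared with vehicle.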

[9] = NCI Yeast Anticancer Drug Screen. Data for the rad50 strain (AID 155);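 note: 0% = growth of vehicle-only cultures of the same strain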; details: S. cerevisiae rad50 strain growth inhibition, active compounds read high
Method in brief: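 Inhibition values express reduced yeast growth in compound-treated cultures relative to vehicle-treated controls.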

[10] = NCI Yeast Anticancer Drug Screen. Data for the mec2-1 strain (AID 157); details: S. cerevisiae mec2-1 strain, active compounds read high
Method in brief: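 Strain: mec2-1 (DNA repair/cell cycle alteration). Compound exposure, then growth measured; inhibition expressed relative to vehicle.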

[11] = NCI Yeast Anticancer Drug Screen. Data for the rad14 strain (AID 159);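 note: 0% = growth of vehicle-treated control cultures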; details: S. cerevisiae rad14 strain growth inhibition, active compounds read high
Method in brief: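 A mutant yeast strain defective in DNA damage repair is treated with compound; inhibition of its growth is scored against untreated, vehicle-exposed cultures.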

[12] = NCI Yeast Anticancer Drug Screen. Data for the sgs1 mgt1 strain (AID 161);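 note: 0% = growth of cultures given vehicle only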; details: S. cerevisiae sgs1 mgt1 strain, active compounds read high
Method in brief: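 Genetically altered yeast, compound exposure, growth inhibition relative to vehicle.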

[13] = NCI Yeast Anticancer Drug Screen. Data for the CLN2oe strain (AID 163);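 note: 0% = growth of vehicle-only control cultures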; details: S. cerevisiae CLN2oe strain, active compounds read high
Method in brief: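 Growth of a genetically modified yeast strain is measured after compound exposure and compared with cultures given vehicle alone.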

[14] = NCI Yeast Anticancer Drug Screen. Data for the cln2 rad14 strain (AID 165);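 note: 0% = growth equal to vehicle treated cultures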; details: S. cerevisiae cln2 rad14 strain, active compounds read high
Method in brief: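 Compounds are applied to the cln2 rad14 yeast strain, and growth is then compared with that of vehicle-treated cultures to give inhibition.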

[15] = NCI Yeast Anticancer Drug Screen. Data for the bub3 strain (AID 167); details: S. cerevisiae bub3 mutant strain, active compounds read high
Method in brief: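 Steps: expose the mutant yeast strain to compound; grow alongside vehicle-treated cultures; measure growth; express inhibition against the vehicle cultures.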

[16] = at 5.0 µM (retest, dose inferred, filed as 0.5)
[17] = at 50.0 µM (retest, dose inferred, filed as 5.0)

Measured: growth inhibition

CC1CCN(CCC(=O)c2ccc(Cl)cc2)CC1
inactive: [1]; at 1.2 µM 0% | [1]; at 3.7 µM 1% | [1]; at 11.0 µM 18% | [1]; at 33.0 µM 5% | [1]; at 100.0 µM 21% | [2]; at 1.2 µM 2% | [2]; at 3.7 µM 14% | [2]; at 11.0 µM 26% | [2]; at 33.0 µM 26% | [2]; at 100.0 µM 40% | [3]; at 1.2 µM 5% | [3]; at 3.7 µM 32% | [3]; at 11.0 µM 45% | [3]; at 33.0 µM 62% | [3]; at 100.0 µM 66% | [4]; at 1.2 µM 5% | [4]; at 3.7 µM 18% | [4]; at 11.0 µM 17% | [4]; at 33.0 µM 28% | [4]; at 100.0 µM 42%

C/C(=N/NC(=S)N1CCCCCC1)c1cccc(/C(C)=N\NC(=S)N2CCCCCC2)n1
inactive: [5]; at 1.2 µM 19% | [5]; at 3.7 µM 25% | [5]; at 11.0 µM 54% | [6]; at 1.2 µM 17% | [6]; at 3.7 µM 34% | [6]; at 11.0 µM 60% | [7]; at 1.2 µM 0% | [7]; at 3.7 µM -1% | [7]; at 11.0 µM -27% | [7]; at 33.0 µM -48% | [7]; at 100.0 µM -39% | [8]; at 1.2 µM 23% | [8]; at 3.7 µM 35% | [8]; at 11.0 µM 52% | [8]; at 100.0 µM 69% | [9]; at 1.2 µM 38% | [9]; at 3.7 µM 42% | [9]; [16] 42% | [9]; at 11.0 µM 62% | [10]; at 1.2 µM 22% | [10]; at 3.7 µM 31% | [10]; [16] 31% | [10]; at 11.0 µM 51% | [11]; at 1.2 µM 6% | [11]; at 3.7 µM 14% | [11]; at 11.0 µM 40% | [12]; [16] 43% | [13]; at 1.2 µM -4% | [13]; at 3.7 µM -4% | [13]; at 11.0 µM -6% | [13]; at 33.0 µM -5% | [13]; at 100.0 µM 23% | [14]; [16] 9% | [15]; at 1.2 µM -4% | [15]; at 3.7 µM -3% | [15]; [16] 58% | [15]; at 11.0 µM -4% | [15]; at 33.0 µM 7% | [15]; at 100.0 µM 15% | [1]; at 1.2 µM -1% | [1]; at 3.7 µM -6% | [1]; at 11.0 µM -1% | [1]; at 33.0 µM 8% | [1]; at 100.0 µM 32% | [2]; at 1.2 µM -2% | [2]; at 3.7 µM -9% | [2]; at 11.0 µM 51% | [3]; at 1.2 µM 21% | [3]; at 3.7 µM 15% | [3]; at 11.0 µM 41% | [3]; at 33.0 µM 66% | [4]; at 1.2 µM 10% | [4]; at 3.7 µM 26% | [4]; at 11.0 µM 46% | [4]; at 33.0 µM 67%
active: [5]; at 33.0 µM 73% | [5]; at 100.0 µM 71% | [6]; at 33.0 µM 82% | [6]; at 100.0 µM 81% | [8]; at 33.0 µM 80% | [9]; at 33.0 µM 79% | [9]; [17] 93% | [9]; at 50.0 µM 90.8% | [9]; at 100.0 µM 73% | [10]; at 33.0 µM 81% | [10]; [17] 92% | [10]; at 50.0 µM 91% | [10]; at 100.0 µM 83% | [11]; at 33.0 µM 71% | [11]; at 100.0 µM 76% | [12]; [17] 93% | [12]; at 50.0 µM 92.8% | [14]; [17] 91% | [14]; at 50.0 µM 93.2% | [15]; [17] 92% | [15]; at 50.0 µM 92% | [2]; at 33.0 µM 76% | [2]; at 100.0 µM 71% | [3]; at 100.0 µM 73% | [4]; at 100.0 µM 70%

Reference: PubChem BioAssay (NCI)
